Data on 16 compounds can be found in PubChem BioAssay AID1491 (National Center for Advancing Translational Sciences (NCATS), 2009).

Each structure is given as a SMILES string. Inconclusive results are not listed. Where a call stands in place of a potency, no number is given. Activity calls are given as the source filed them. Calls follow the shape of the dose curve; as a rule, active = well fitted inhibition curve with a large enough effect in the main read-out, with a control signal flat; inconclusive = small, poorly fitted or top-dose-only effect, or a change in a side signal; inactive = flat fitted curve, though single readings scatter.

This assay deals with Neuropeptide S receptor (Homo sapiens) (UniProt Q6W5P4). The assay is described as follows: Confirmation Concentration-Response Assay for Antagonists of the Neuropeptide S Receptor: cAMP Signal Transduction. A digest of the protocol:
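LANCE TR-FRET cAMP read-out: 665/620 nm emission ratio, with the 620 nm donor channel also reported, after 2 h RT detection. Stably transfected CHO-NPSR cells got compound titrations and 100 nM NPS in stimulation reagent for 60 min at 37C. IC50 came from Hill fits.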
Potency is read from the fitted curve at half-maximal effect.

Chain of Neuropeptide S receptor (Homo sapiens) (Q6W5P4 whole entry, looked up): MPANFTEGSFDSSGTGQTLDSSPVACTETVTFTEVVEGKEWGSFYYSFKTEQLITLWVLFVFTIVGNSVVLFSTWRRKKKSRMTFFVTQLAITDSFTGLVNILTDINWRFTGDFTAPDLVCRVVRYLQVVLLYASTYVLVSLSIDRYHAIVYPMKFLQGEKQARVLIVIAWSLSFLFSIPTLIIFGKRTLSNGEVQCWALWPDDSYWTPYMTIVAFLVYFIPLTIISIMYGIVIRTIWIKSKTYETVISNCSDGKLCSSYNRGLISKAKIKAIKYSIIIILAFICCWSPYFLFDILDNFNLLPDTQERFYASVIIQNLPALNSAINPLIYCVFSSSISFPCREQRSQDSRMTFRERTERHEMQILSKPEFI

As for `N=c1c2c(ccn1-c1ccccc1)Oc1ccc3ccccc3c1C2c1ccccc1` (stereo unspecified), the Potency was 2.51 µM (active).

Take `O=[N+]([O-])c1ccc(N=Nc2ccc(O)cc2O)cc1`: the Potency entry was “inactive”.

On to `O=C(O)C1CCN(c2nc(-c3ccccc3)nc3c2oc2ccccc23)CC1`, for which the Potency entry is “inactive”. In the case of `Cc1cccnc1NC(=O)c1c(O)c2cccc3c2n(c1=O)CCC3` it was “inactive”. In the case of `CCCCNS(=O)(=O)c1ccc2nc(-c3cccnc3)cc(C(=O)NC(C)CC)c2c1` (stereo unspecified) it was “inactive”; in that of `C=CCn1c(SCCN2C(=O)c3ccccc3C2=O)nc2scc(-c3ccccc3)c2c1=O`, “inactive”. In the case of `N=c1c2c(ncn1-c1ccccc1)Oc1ccc3ccccc3c1C2c1ccc2c(c1)OCCO2` (stereo unspecified), the Potency was 1.41 µM (active). The result for `CCC(=O)O[C@]1(C(=O)CCl)[C@@H](C)C[C@H]2[C@@H]3CCC4=CC(=O)C=C[C@]4(C)[C@@]3(F)[C@@H](O)C[C@@]21C` reads 11.2 µM (active).

As for `O=C(CCc1ccccc1)Nc1ncnc2c1C(c1ccccc1)c1c(ccc3ccccc13)O2` (stereo unspecified), the Potency is 3.55 µM (active). In the case of `CCC(c1nnnn1C1CCCC1)N1CCN(c2ccccc2)CC1` (stereo unspecified) it was “inactive”; in that of `N[C@@H](Cc1cc(I)c(Oc2ccc(O)c(I)c2)c(I)c1)C(=O)O`, “inactive”; in that of `COCCCn1cnc2c(c1=O)c1nc3ccccc3nc1n2CCc1ccccc1`, “inactive”. In the case of `CCOc1ccc(N2C(=O)CC(NCCc3ccncc3)C2=O)cc1` (stereo unspecified) it was “inactive”; in that of `NC(=O)OCC(COC(N)=O)c1ccccc1`, “inactive”. For `COc1ccc(N(CC(=O)Nc2cccc(SC)c2)S(C)(=O)=O)cc1Cl`, the Potency entry was “inactive”. For the compound `COc1ccc(CCNC(=O)CC(c2ccccc2)c2cccc(C)c2O)cc1OC` (stereo unspecified), the Potency result is “inactive”.
